The nature of assay [1]: NCI Yeast Anticancer Drug Screen. Data for the rad50 strain (AID 155).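 Further: 0% = growth of vehicle-only cultures of the same strain.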 The note with it: S. cerevisiae rad50 strain growth inhibition; at 50.0 µM; active compounds read high. The method in brief:
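Readout: growth inhibition relative to vehicle-treated cultures. Compound exposure was carried out in a genetically defined yeast strain deficient in DNA damage repair.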

A short description of assay [2]: NCI Yeast Anticancer Drug Screen. Data for the mec2-1 strain (AID 157). The note with it: S. cerevisiae mec2-1 strain, at 50.0 µM, active compounds read high. The gist of the method:
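Vehicle-treated cultures served as reference for growth inhibition of compound-exposed mec2-1 yeast.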

Assay [3] can be described thus: NCI Yeast Anticancer Drug Screen. Data for the sgs1 mgt1 strain (AID 161).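 Further: 0% = growth of cultures given vehicle only.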 The settings on record: S. cerevisiae sgs1 mgt1 strain, at 50.0 µM, active compounds read high. The gist of the method: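 Mutant yeast exposed to compound; growth scored against vehicle-only wells.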
Assay [4] can be described thus: NCI Yeast Anticancer Drug Screen. Data for the cln2 rad14 strain (AID 165).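 Further: 0% = growth equal to vehicle treated cultures.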 The note with it: S. cerevisiae cln2 rad14 strain, at 50.0 µM, active compounds read high. The gist of the method:
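Each compound was tested on cln2 rad14 yeast. Inhibition of growth was calculated against vehicle-exposed controls.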

Assay [5] can be described thus: NCI Yeast Anticancer Drug Screen. Data for the bub3 strain (AID 167). The settings on record: S. cerevisiae bub3 mutant strain, at 50.0 µM, active compounds read high. The method in brief: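 Readout: yeast growth inhibition, expressed relative to vehicle-only wells. The test organism is a mutant strain from a panel with lesions in DNA repair or checkpoint genes.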
Assay [6] can be described thus: NCI Yeast Anticancer Drug Screen. Data for the mlh1 rad18 strain (AID 175). The settings on record: S. cerevisiae mlh1 rad18 strain growth inhibition; at 50.0 µM; active compounds read high. The method in brief: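 Vehicle-treated cultures served as the reference for growth inhibition in a yeast strain carrying DNA damage repair alterations exposed to each compound.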

Compounds without any hit were thinned out: in the full panel of roughly 79,000, 15% have a hit. Values without a mark were called inactive. The source made the active and inactive calls. No stated cut-off is given here; in the data, active means growth inhibition above about 70%; inactive means the rest. Where a SMILES comes first, the peptide text is derived from it. The star is where a group is joined. Boc = CC(C)(C)OC(=O)*; NHNH2 = NN*

As to `Clc1ccccc1/C=C1\c2ccc(Br)cc2-c2cccc[n+]21`, the growth inhibition in assay [1] was 92.1% (active); in assay [2], 95.8% (active); in assay [3] it was 95.5% (active); in assay [4], 91.4% (active); in assay [5] it was 93% (active); in assay [6], 95.7% (active).

On to `CC(=O)OCCC(OC(C)=O)c1ccccn1` (stereo not drawn), for which the growth inhibition in assay [1] is -13.9%; in assay [2] it was -13.1%; in assay [3], -9.1%; in assay [4] it was -2.95%; in assay [5], 3.95%; in assay [6], -18.6%.

`c1ccc(C2=Nc3ccccc3N=C3CCCC32)cc1` (stereo not drawn): the growth inhibition is 45.2% in assay [1]; 22.6% in assay [2]; 3.3% in assay [3]; 10.6% in assay [4]; 21.4% in assay [5]; 58.7% in assay [6].

Consider `Cc1cc(=O)oc2cc(OC(=O)Nc3ccc(F)c([N+](=O)[O-])c3)ccc12`, for which the growth inhibition is 7.85% in assay [1]; 45.2% in assay [2]; 27.1% in assay [3]; -11.8% in assay [4]; 53.9% in assay [5]; 12.5% in assay [6].

Regarding `CSc1ccc2c(cc1=O)[C@@H](NC(C)=O)CCc1cc(O)c(O)c(O)c1-2`, the growth inhibition in assay [1] is 7.1%; in assay [2], 12.3%; in assay [3], 18.1%; in assay [4], 4.85%; in assay [5], 17.4%; in assay [6], 22.8%.

With `CCCCC(O)(CCCC)CC(C)C`, the growth inhibition in assay [1] was 8.4%; in assay [2], 19.5%; in assay [3], -2.4%; in assay [4], -19.9%; in assay [5] it was -16.7%; in assay [6], 5.85%.

Regarding `CCOC(=O)c1nc(N)c2c(CC#N)nn(C)c2n1`, the growth inhibition was 2.35% in assay [1]; -15.4% in assay [2]; 8.3% in assay [3]; -9.75% in assay [4]; 9.95% in assay [5]; -16.4% in assay [6].

Take `Cc1ccc(N=CN(C)C)c(Cl)c1`: the growth inhibition is -4.5% in assay [1]; 0.8% in assay [2]; 4.6% in assay [3]; -16.8% in assay [4]; -7.4% in assay [5]; -23.1% in assay [6].

Turning to `O=C(O)/C=C/C(=O)Nc1cccc2c1Cc1ccccc1-2`, the growth inhibition is -7.2% in assay [1]; 9% in assay [2]; 20.9% in assay [3]; -29.5% in assay [4]; -4.3% in assay [5]; 19.9% in assay [6].

For the compound `NC(=O)C(CO)NC(=O)c1ccc[n+](Cc2ccccc2)c1` (stereo not drawn), the growth inhibition in assay [1] is 5.3%; in assay [2], -1.6%; in assay [3], -1.2%; in assay [4], -4.5%; in assay [5], 0.15%; in assay [6], 27.9%.

For `CCNN(CC)C(N)=O`, the growth inhibition in assay [1] is 5.2%; in assay [2], -5%; in assay [3], 0.4%; in assay [4] it was 7.6%; in assay [5], -13.2%; in assay [6], -1.25%.

On to `O=P(O)(O)c1ccccc1Oc1ccccc1`, for which the growth inhibition in assay [1] was 7.8%; in assay [2], 7.55%; in assay [3], 26.3%; in assay [4], 29.1%; in assay [5], 8.05%; in assay [6] it was 6.95%.

In the case of `O=C(O)c1ccccc1SC(Sc1ccccc1C(=O)O)c1ccc2c(c1)OCO2`, the growth inhibition was 11.3% in assay [1]; -11.9% in assay [2]; 2.85% in assay [3]; -11.6% in assay [4]; 33.6% in assay [5]; 28% in assay [6].

On to `CCOC(=O)c1ccc(C)cc1F`, for which the growth inhibition was -1.85% in assay [1]; 2.3% in assay [2]; 0.2% in assay [3]; -38.6% in assay [4]; -7.8% in assay [5]; 7.65% in assay [6].

For the compound `CC[C@]12C=CCN3CCC4(c5cc([C@@]6(C(=O)OC)CC7CN(CCc8c6[nH]c6ccccc86)C[C@@H]6CCC[C@H]76)c(OC)cc5N(C)C4[C@](O)(C(=O)OC)C1OC(C)=O)C32` (stereo partly drawn), the growth inhibition in assay [1] is -9.2%; in assay [2] it was 3.8%; in assay [3], -30.6%; in assay [4], -22.1%; in assay [5], -45%; in assay [6], 9.3%.

`COc1ccc(/C=C2\CCC(CCN(C)C)(C3=CCCC3)C2=O)cc1` (stereo not drawn): the growth inhibition in assay [1] was 2.1%; in assay [2], -6.6%; in assay [3], 15%; in assay [4] it was 18.1%; in assay [5] it was -14.4%; in assay [6], 9.4%.

As for `O=C(N/N=C\c1ccc([N+](=O)[O-])cc1)Nc1ccc2ccccc2c1`, the growth inhibition in assay [1] was 3.15%; in assay [2], 8.1%; in assay [3], 1.85%; in assay [4], 8.3%; in assay [5], 25.2%; in assay [6], 14.1%.

As to `CCCCCCOc1ccc(OCCCC[N+]2(CC)CCCCC2)cc1`, the growth inhibition was 75.5% (active) in assay [1]; 87.8% (active) in assay [2]; 73.7% (active) in assay [3]; 46.5% in assay [4]; 90.8% (active) in assay [5]; 90.8% (active) in assay [6].

On to `CCC(C)C(NC(=O)C(Cc1c[nH]c2ccccc12)NC(=O)OC(C)(C)C)C(=O)NN` (stereo not drawn) (Boc-Trp-Ile-NHNH2; configuration not given here), for which the growth inhibition in assay [1] is 24.8%; in assay [2], 3.7%; in assay [3], 8.5%; in assay [4], 15.4%; in assay [5] it was -4.35%; in assay [6], 15.6%.

In the case of `CNC(=O)NC1CCC(C)CC1` (stereo not drawn), the growth inhibition in assay [1] is 2%; in assay [2], 2.6%; in assay [3], 1.5%; in assay [4], -14.3%; in assay [5], -6.25%; in assay [6], 7.85%.

For the compound `Clc1ccc2cc3ccccc3cc2c1`, the growth inhibition is -16.7% in assay [1]; 2.5% in assay [2]; -3.95% in assay [3]; -16.4% in assay [4]; 5.8% in assay [5]; -21% in assay [6].

With `O=C(Nc1ccc(Cl)cc1[N+](=O)[O-])Oc1ccc(-c2ccccc2)cc1`, the growth inhibition in assay [1] was 23.4%; in assay [2] it was 58.5%; in assay [3] it was 48.1%; in assay [4], 8.3%; in assay [5], 78.8% (active); in assay [6], 66%.

In the case of `O=C1NC(N2CCCCC2)=N/C1=C\c1ccccc1O`, the growth inhibition is 5% in assay [1]; -25.3% in assay [2]; -2.85% in assay [3]; 15.1% in assay [4]; 5.5% in assay [5]; 89.7% (active) in assay [6].

`Cc1cccc(NCc2ccncc2)n1`: the growth inhibition is 19.2% in assay [1]; 9.2% in assay [2]; 26.8% in assay [3]; 2.15% in assay [4]; 1.85% in assay [5]; 6.75% in assay [6].

`CC(C)NC(=O)OCc1cn2c(c1COC(=O)NC(C)C)CCC2`: the growth inhibition in assay [1] is 20.4%; in assay [2] it was 12.8%; in assay [3] it was 36%; in assay [4] it was 22.4%; in assay [5] it was 14.2%; in assay [6] it was 35%.

For the compound `Fc1ccc(CSc2cnnc(SCc3ccc(F)cc3)c2SCc2ccc(F)cc2)cc1`, the growth inhibition in assay [1] is -23.2%; in assay [2], 2.75%; in assay [3] it was -20.2%; in assay [4], -21.9%; in assay [5], -13.9%; in assay [6] it was -34.7%.

Take `Nc1ccc(Nc2ccc([N+](=O)[O-])cc2S(=O)(=O)O)cc1`: the growth inhibition is 9.1% in assay [1]; 4% in assay [2]; -17% in assay [3]; -16.4% in assay [4]; -7.65% in assay [5]; 10.8% in assay [6].

As to `CC(=O)Oc1ccc(I)cc1C(=O)O`, the growth inhibition in assay [1] is 5.7%; in assay [2] it was -29.4%; in assay [3], 1.25%; in assay [4], -12.7%; in assay [5], 6.75%; in assay [6] it was -11.8%.

Take `CCCCC(C)NC(=O)c1ccccc1` (stereo not drawn): the growth inhibition in assay [1] was 4.3%; in assay [2], 11.3%; in assay [3], -23.8%; in assay [4] it was -52.5%; in assay [5] it was -3.8%; in assay [6], 2%.

For the compound `CC(C)=C(Cl)c1c(C)cc(C)c(CC(N)=O)c1C`, the growth inhibition in assay [1] was -14.1%; in assay [2], -3.75%; in assay [3] it was -8.15%; in assay [4] it was -27.2%; in assay [5], -9.95%; in assay [6], 10.1%.

As for `CCOC(=O)/C(I)=C/c1cc(OC)c(OC)c(OC)c1`, the growth inhibition in assay [1] was -2.2%; in assay [2], 15.5%; in assay [3], 4.6%; in assay [4] it was 13.9%; in assay [5], 28.2%; in assay [6], 19.9%.

For `N#C/C(=C\c1cccs1)C(=O)c1ccco1`, the growth inhibition in assay [1] is 10.2%; in assay [2], 4.65%; in assay [3], 24.1%; in assay [4], 25.2%; in assay [5] it was 17.2%; in assay [6], -5.85%.

With `CC(C)c1ccc(Cc2ccc(C(C)C)c(NC(=O)C(=O)Cc3cnc4ccccc4n3)c2C(C)C)c(C(C)C)c1NC(=O)C(=O)Cc1cnc2ccccc2n1`, the growth inhibition in assay [1] is -28.4%; in assay [2], -18.4%; in assay [3], -24.9%; in assay [4], 14.3%; in assay [5], -13.2%; in assay [6], -28.8%.

As for `CC1(C)Cc2[nH]c3ccccc3c(=O)c2-c2nc3ccccc3c(=O)n21`, the growth inhibition in assay [1] is -5.35%; in assay [2], 6.05%; in assay [3], 4.8%; in assay [4], -35.6%; in assay [5], -2.2%; in assay [6], -12.9%.

Take `O=C1OCC2=C1C(c1ccc3c(c1)OCO3)c1cc3c(cc1O2)OCO3` (stereo not drawn): the growth inhibition in assay [1] was -6.8%; in assay [2], -10.9%; in assay [3], -39.2%; in assay [4], 5.4%; in assay [5], -8.6%; in assay [6] it was -16.6%.

With `CC[CH2][Sn]([CH2]CC)([O]C(=O)Cc1ccc(F)cc1)[O][Sn]([CH2]CC)([CH2]CC)[O]C(=O)Cc1ccc(F)cc1`, the growth inhibition in assay [1] is 90.2% (active); in assay [2] it was 89.4% (active); in assay [3], 87.8% (active); in assay [4], 82.8% (active); in assay [5], 89.1% (active); in assay [6] it was 83.6% (active).

For `C=C1CCC1`, the growth inhibition in assay [1] was 1.05%; in assay [2], -11.5%; in assay [3], -14.7%; in assay [4], 10.6%; in assay [5], 6.05%; in assay [6], -3.35%.

As for `Cc1ccc(C(=O)Nc2ccc(CP(=O)(O)O)cc2CP(=O)(O)O)cc1NC(=O)c1cccc(N)c1`, the growth inhibition in assay [1] was -7.3%; in assay [2] it was -1.95%; in assay [3], 4.4%; in assay [4] it was 0.4%; in assay [5], 0.8%; in assay [6], -1.25%.

Source of the values: PubChem BioAssay (NCI).
